Reference: PubChem BioAssay (NCI)
Compounds without any hit were thinned out: in the full panel of roughly 83,000, 20% have a hit.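 Testing used 96-well plates and a 48-hour single-concentration exposure. Example: -40 means 40% of the starting cells died.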 Values without a mark were called inactive. Activity calls are given as the source filed them. Rule for the calls: active = growth percent below 10; inactive = the rest.

Legend:
Assay in all cases: NCI-60 one-dose screen, 48 h (100 = growth as untreated, 0 = no growth, -100 = all killed)
Settings in all cases: 10 µM unless noted
SK-MEL-2 melanoma = tested on: SK-MEL-2 melanoma
EKVX NSCLC = tested on: EKVX NSCLC
SN12C renal = tested on: SN12C renal
UO-31 renal = tested on: UO-31 renal
TK-10 renal = tested on: TK-10 renal
ACHN renal = tested on: ACHN renal
CAKI-1 renal = tested on: CAKI-1 renal
A498 renal = tested on: A498 renal
CCRF-CEM leukemia = tested on: CCRF-CEM leukemia
MOLT-4 leukemia = tested on: MOLT-4 leukemia

Structure (SMILES) | growth (SK-MEL-2 melanoma) | growth (EKVX NSCLC) | growth (SN12C renal) | growth (UO-31 renal) | growth (TK-10 renal) | growth (ACHN renal) | growth (CAKI-1 renal) | growth (A498 renal) | growth (CCRF-CEM leukemia) | growth (MOLT-4 leukemia)
O=c1[nH]c(Cc2nc3ccccc3s2)nc2cc(Br)ccc12 | 57.5% | 87.5% | 81.3% | 37.3% | 94.3% | 35.9% | 58.7% | 95.7% | 56.2% | 59%
CCOC(=O)C1=C(c2ccccc2)N=C2SC=C(c3ccc(Cl)cc3)N2C1c1ccc(Cl)cc1 (stereo not given) | 98.2% | 69.9% | 85.5% | 74.7% | 108% | 91.3% | 60.7% | 7.54% (active) | 79.3% | 31.5%
CC/C=C\C[C@H](O)C/C=C1/C(=O)C=C[C@@H]1C/C=C\CCCC(=O)N(C)C | 29% | 22.9% | -9.16% (active) | -81.3% (active) | -6.21% (active) | -85% (active) | -9.48% (active) | 50.2% | 0.876% (active) | 6.69% (active)
Cc1cc(C(=O)O)c(C)n1-c1cccc(C(=O)O)c1 | 18.8% | 98.5% | 83.7% | 85.5% | 95.8% | -8.94% (active) | 13.8% | 93% | 108% | 62.9%
CC1CCN(CCOc2ccc(CNc3ccc4nc(CCC5CCCCC5)[nH]c4c3)cc2)CC1 | -49.9% (active) | 65% | 57.9% | -31.9% (active) | 73.1% | 54.7% | -4.81% (active) | 2.94% (active) | 11.8% | 11.2%
Nc1ncnc2c1C(c1ccc(Br)cc1)c1sc3c(F)cccc3c1O2 (stereo not given) | 110% | 69.3% | 104% | 64.2% | 119% | 93.7% | 79.4% | 114% | 97.8% | 101%
COc1c(B(O)O)cccc1-c1cc(C)c2c(ccc3[nH]ncc32)n1 | 116% | 65.8% | 60.5% | 21.6% | 29.2% | 55.7% | -17.9% (active) | 8.91% (active) | 63.3% | 64.2%
O=C(CN1C(=O)NC2NC(=O)NC21)N/N=C/c1ccccc1[N+](=O)[O-] (stereo not given) | 114% | 103% | 105% | 87.8% | 116% | 103% | 90.1% | 104% | 107% | 103%
CCOC(=O)C1=C(N)Oc2c(sc3c(F)cccc23)C1c1ccc(O)cc1 (stereo not given) | 14.3% | 42.4% | 56% | 30.1% | 74% | 42.3% | 57.6% | 43.2% | 20.3% | 9.73% (active)
CCOC(=O)C/C(=N\Nc1cc(=O)[nH]c2ccc(Br)cc12)C(=O)OCC | 103% | 109% | 100% | 71.4% | 126% | 95.7% | 83.1% | 122% | -36.7% (active) | -15.7% (active)
O=C(N/N=C/c1c(Cl)cccc1Cl)c1cccnc1Nc1cccc(C(F)(F)F)c1 | -6.91% (active) | 17.6% | 42.6% | 29.8% | 35.6% | 29.6% | 60.1% | 65.6% | 18.9% | 31.7%
COc1ccc(-c2nc3cc(C(=O)NCc4ccccc4)ccc3n2C2CCCCC2)cc1 | 91.3% | 46.4% | 94.6% | 61.6% | 90.9% | 74.3% | 70.5% | 82.4% | 76.8% | 66.6%
Cc1ccc(C2=Nc3c(N)ncnc3NC(c3cccc(Nc4ccnc5cc(C(F)(F)F)ccc45)c3)C2)cc1 (stereo not given) | -11.1% (active) | 25.2% | 50% | 26.4% | 64.7% | 58.1% | 21% | 47.8% | 4.56% (active) | -2.37% (active)
[O-]/[N+](=C\c1ccc(-n2cc(Cc3ccccc3Cc3cn(-c4ccc(/C=[N+](/[O-])c5ccccc5)cc4)nn3)nn2)cc1)c1ccccc1 | 111% | 96.8% | 101% | 93.3% | 121% | 103% | 98.8% | 83.3% | 103% | 89.5%
CCN(CC)CCn1c2ccc(O)cc2c2sc3cc(O)ccc3c(=O)c21 | 57.9% | 48.8% | 20.9% | 26% | 64.9% | 3.32% (active) | 43.5% | 41.6% | 14.6% | 9.25% (active)
O=C1/C(=C/c2ccccc2O)CC/C1=C\c1ccccc1O | 105% | 56.9% | 27.7% | 46.4% | 160% | 70.2% | 92.4% | 108% | 1.74% (active) | 6.67% (active)
COc1ccc(Nc2nnc(-c3ccc(OC)c(OC)c3)o2)cc1 | 90.5% | 89.8% | 97.8% | 55.3% | 114% | 82.8% | 89% | 94.8% | 86.8% | 91.3%
Nc1nc(N)c(-c2ccc(Cl)c(Cl)c2)c(CBr)n1 | 87.6% | 85.3% | 79.2% | 88.7% | 83.6% | 68.4% | 82.3% | 89.9% | 55.8% | 61.3%
COC(CC(F)F)c1cn(S(=O)(=O)c2ccc(C)cc2)c2ccccc12 (stereo not given) | 41.3% | 48.3% | 43.3% | 33.8% | 59.3% | 51% | 37.4% | 42.3% | 11.1% | 22.3%
N#Cc1ccc2c(c1)C(=O)c1c-2n(CCCN)c(=O)c2cc([N+](=O)[O-])ccc12 | -52.2% (active) | -88% (active) | -100% (active) | -100% (active) | -100% (active) | -100% (active) | -91.4% (active) | -39.3% (active) | -72.6% (active) | -62.2% (active)
CCCCCCCCCCC(CN(CC)CC)C(O)c1ccccc1 (stereo not given) | 65.8% | 41.8% | 57.1% | 24.4% | 45.3% | 31.6% | 45.5% | 56.4% | 4.36% (active) | -15.2% (active)
Nc1c(C(=O)Nc2ccccc2F)sc2nc3c(cc12)CCCC3 | 43.7% | 41.2% | 40% | 46.9% | 60.9% | 50.7% | 57.4% | -0.37% (active) | 22.5% | 27%
O=c1c2ccccc2n2cnc3ccc(Cl)c1c32 | 96.5% | 62.7% | 76.1% | 44.8% | 49.2% | 50.5% | 43.1% | 54.1% | 95.7% | 89%
C=CCSc1nnc(NC(=O)CCl)s1 | 103% | 100% | 95.2% | 95.5% | 108% | 94.5% | 93.3% | 90.3% | 77.2% | 90.7%
NC(=O)CSc1oc(-c2ccccc2)nc1S(=O)(=O)c1ccc(Br)cc1 | 99.2% | 95.4% | 65.7% | 59.7% | 82.1% | 64.4% | 87.9% | 61.4% | 110% | 89.2%
CN1CCN(C(=O)c2ccc(NC(=O)c3cc4c(nn3)NCCN4Cc3cc(Cl)ccc3Cl)cc2)CC1 | 78.8% | 85.8% | 74.9% | 60.5% | 92.1% | 75.1% | 75.1% | 43.7% | 42% | 39.6%
Nc1[nH]n2cc(-c3ccccc3)nc2c1N=Nc1ccc(S(N)(=O)=O)cc1 | 31.6% | 54.6% | 20.1% | 19.5% | 48.4% | 8.58% (active) | 3.86% (active) | 8.19% (active) | 19.7% | 13.9%
